Active and inactive are the calls of the source. How the calls were made is not given here.
Molecular target: fMet-Leu-Phe receptor (Homo sapiens) (UniProt P21462)
Assay: FPR1 fluorescent ligand binding inhibitors, SAR follow-up, selectivity assay for FPRL1 ligand SAR project, cell-based, single concentration (AID 763)
Conditions: FPR1-expressing cells, hits give high values; at 5.4 µM unless noted

Chain of fMet-Leu-Phe receptor (Homo sapiens) (P21462 whole entry, looked up): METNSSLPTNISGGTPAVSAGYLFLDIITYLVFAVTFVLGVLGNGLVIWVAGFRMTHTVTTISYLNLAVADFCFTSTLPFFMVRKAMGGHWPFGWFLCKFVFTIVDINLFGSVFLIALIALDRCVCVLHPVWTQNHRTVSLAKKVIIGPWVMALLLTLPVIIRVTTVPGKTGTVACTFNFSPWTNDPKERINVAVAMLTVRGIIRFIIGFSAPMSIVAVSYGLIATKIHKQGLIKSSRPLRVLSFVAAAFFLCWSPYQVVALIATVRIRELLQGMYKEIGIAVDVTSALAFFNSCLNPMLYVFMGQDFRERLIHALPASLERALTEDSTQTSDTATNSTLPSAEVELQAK

inhibition, inactive:
Clc1ccc2nc(N3CCN(c4ccccc4)CC3)nc(-c3ccccc3)c2c1 1.7% [at 5.5 µM]
CCCC(=O)Nc1cccc(-c2cn3cccnc3n2)c1 -1.6% [at 7.9 µM]
COc1ccc(-c2cc(C(F)(F)F)nc(N3CCN(Cc4ccccc4)CC3)n2)cc1OC 4.7% [at 4.9 µM]
COc1ccc(-c2cc(C#N)nc(N3CCN(c4ccccc4)CC3)n2)cc1 2.6% [at 6 µM]
Fc1ccc(-c2cc(C(F)(F)F)nc(N3CCN(Cc4ccccc4)CC3)n2)cc1 0% [at 5.3 µM]
CCC(=O)Nc1cccc(-c2nc3ncccn3c2C)c1 5.6% [at 7.9 µM]
CC(=O)N1CCN(c2nc(-c3ccccc3)c3ccccc3n2)CC1 2.3% [at 6.7 µM]
CN1CCN(c2nc(-c3ccccc3)c3cc(Cl)ccc3n2)CC1 6.1% [at 6.6 µM]
Cc1ccc2nc(N3CCN(C(=O)CCCC(=O)O)CC3)nc(-c3ccccc3)c2c1 -4.8% [at 5.3 µM]
COc1ccc(-c2cn3cccnc3n2)cc1NC(=O)CCC1CCCCC1 -4.2% [at 5.9 µM]
COc1ccc(-c2cn3cccnc3n2)cc1NC(=O)CSCc1ccccc1 -0.7% [at 5.5 µM]
Cc1ccccc1C(=O)N1CCN(c2nc(-c3ccccc3)c3cc(Cl)ccc3n2)CC1 -3.4% [at 5 µM]
CCCCOc1ccc(C(=O)Nc2cc(-c3cn4cccnc4n3)ccc2OC)cc1 2.6% [at 5.3 µM]
Cc1ccc(-c2cn3cccnc3n2)cc1NC(=O)C(C)C 3.7% [at 7.6 µM]
COc1ccc(-c2cn3cccnc3n2)cc1NC(=O)c1ccc(Br)o1 0.9%
Cc1ccc(-c2cc(C(F)F)nc(N3CCN(Cc4ccccc4)CC3)n2)cc1 -7.2% [at 5.6 µM]
CC(=O)N1CCN(c2nc(-c3ccccc3)c3cc(C)ccc3n2)CC1 -0.1% [at 6.4 µM]
COc1ccc(C2CC(=O)c3cnc(N4CCN(Cc5ccc6c(c5)OCO6)CC4)nc3C2)c(OC)c1 (stereo not drawn) -4.7% [at 4.4 µM]
COc1ccc(-c2cc(C(F)(F)F)nc(N3CCN(c4ccc(F)cc4)CC3)n2)cc1OC -1.4% [at 4.8 µM]
O=C(c1cccc(F)c1)N1CCN(c2nc(-c3ccc(F)cc3)cc(C(F)(F)F)n2)CC1 -0.1% [at 5 µM]
Clc1cccc(-c2nc(N3CCN(c4ccccc4)CC3)nc3c2COc2ccccc2-3)c1 -0.5% [at 4.9 µM]
COc1ccc(-c2cn3cccnc3n2)cc1NC(=O)C(C)C -8.8% [at 7.2 µM]
COc1ccccc1-c1cc(C(F)(F)F)nc(N2CCN(c3ccccc3OC)CC2)n1 -2.2% [at 5 µM]
CCOC(=O)N1CCN(c2nc(-c3ccccc3)c3ccccc3n2)CC1 3.6% [at 6.1 µM]
O=C(c1ccccc1Cl)N1CCN(c2nc(-c3ccccc3)c3cc(Cl)ccc3n2)CC1 -3.1% [at 4.8 µM]
Cc1nc2c3c(-c4ccccc4)nc(N4CCN(C)CC4)nc3nn2c(C)c1CCC(=O)O 0% [at 5 µM]
CC(C)(C)OC(=O)N1CCN(c2nc(-c3ccccc3)c3cc([N+](=O)[O-])ccc3n2)CC1 -8.4% [at 5.1 µM]
CCOC(=O)N1CCN(c2nc(-c3ccc(OC)c(OC)c3)cc(C(F)(F)F)n2)CC1 4.1% [at 5.1 µM]
O=C(O)CCC(=O)N1CCN(c2nc(-c3ccccc3Cl)c3cc(Br)ccc3n2)CC1 2.5% [at 4.4 µM]
FC(F)(F)c1nc(N2CCN(Cc3ccccc3)CC2)nc2c1CCCCC2 0.9% [at 5.7 µM]
Cc1ccc(C(=O)N2CCN(c3nc(-c4ccccc4)c4cc(Br)ccc4n3)CC2)cc1 -4.3% [at 4.6 µM]
COc1ccc(-c2cn3cccnc3n2)cc1NC(=O)c1cccc(F)c1 -0.9% [at 6.1 µM]
COc1ccc(C2CC(=O)c3cnc(N4CCN(Cc5ccc6c(c5)OCO6)CC4)nc3C2)cc1OC (stereo not drawn) -0.9% [at 4.4 µM]

— PubChem BioAssay AID763 (NMMLSC, 2007)
